# In the supplement of paper PMC8728848:
# Many of the other results were omitted from the sample, so the strongest signals are more common in it than they were.
# B1: Cohesin-mDC-ASGPR (Macaca mulatta) (protein)
# chain: LDITSHHHHHHDDLDAVRIKVDTVNAKPGDTVRIPVRFSGIPSKGIANCDFVYSYDPNVLEIIEIEPGDIIVDPNPDKSFDTAVYPDRKIIVFLFAEDSGTGAYAITKDGVFATIVAKVKEGAPNGLSVIKFVEVGGFANNDLVEQKTQFFDGGVNVGDTTEPATPTTPVTTPTTTDDLDAASSQNSKFQRDLVTLRTDFSNFTSNTVAEIQALTSQGSSVEEMIASLKAEVEVIKQEQQAVHSEMLLRVQRLMQDLNKLTCQVATLKNNASTERTCCPVNWVEHQDSCYWFSRSGMPWAEAEKHCQLENAHLVVINSREEQNFVQEHLSFAYTWMGLSDREGAWKWVDGTDYETGFQNWKPGQPDDWQGHGLGGGEDCAHFHPDGRWNDDVCQRPYYWVCEAGLTQASQESH
# How the values were obtained:
# Test in all cases: glycan array binding signal (z-score within array); higher = stronger binding
# Conditions in all cases: glycan notation: IUPAC condensed, linker removed
# [1] = target: Fuc(a1-2)Gal(b1-3)GalNAc(a1-3)[Fuc(a1-2)]Gal(b1-4)Glc
# Method in brief: (§1)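 Glycan array data were curated from 3228 arrays in the Consortium for Functional Glycomics database and kept only where the protein sequence was available. Glycan names were converted to IUPAC-condensed notation, and columns mapping to the same glycan were averaged. The binding signal is a within-array Z-score, averaged across arrays of the same protein sequence at different concentrations or buffers and across linkers. Negative Z-scores can be read as non-binding.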
# [2] = target: Fuc(a1-2)Gal(b1-3)GalNAc(b1-3)Gal
# Method in brief: as §1
# [3] = target: Fuc(a1-2)Gal(b1-3)GlcNAc(b1-2)Man(a1-3)[Fuc(a1-2)Gal(b1-3)GlcNAc(b1-2)Man(a1-6)]Man(b1-4)GlcNAc(b1-4)[Fuc(a1-6)]GlcNAc
# Method in brief: as §1
# [4] = target: Fuc(a1-2)Gal(b1-3)GlcNAc6S
# Method in brief: as §1
# Fuc(a1-2)Gal(b1-4)Glc = target: Fuc(a1-2)Gal(b1-4)Glc
# Method in brief: as §1
# [5] = target: Fuc(a1-2)[Gal(a1-3)]Gal(b1-4)GlcNAc(b1-2)Man
# Method in brief: as §1
# [6] = target: Fuc(a1-2)[GalNAc(a1-3)]Gal(b1-3)GlcNAc(b1-6)GalNAc
# Method in brief: as §1
# [7] = target: Fuc(a1-2)[GalNAc(a1-3)]Gal(b1-4)GlcNAc(b1-6)GalNAc
# Method in brief: as §1
# [8] = target: Fuc(a1-2)[GalNAc(a1-3)]Gal(b1-4)[Fuc(a1-3)]GlcNAc
# Method in brief: as §1
# [9] = target: Fuc(a1-2)[GalNAc(a1-4)]Gal(b1-4)GlcNAc
# Method in brief: as §1
# [10] = target: Fuc(a1-3)[GalNAc(b1-4)]GlcNAc6S
# Method in brief: as §1
# Gal(a1-3)Gal = target: Gal(a1-3)Gal
# Method in brief: as §1
# Gal(a1-4)Gal(b1-4)GlcNAc = target: Gal(a1-4)Gal(b1-4)GlcNAc
# Method in brief: as §1
# Gal(b1-2)Gal = target: Gal(b1-2)Gal
# Method in brief: as §1
# [11] = target: Gal(b1-3)GlcNAc(b1-2)Man(a1-3)[Gal(b1-3)GlcNAc(b1-2)Man(a1-6)]Man(b1-4)GlcNAc(b1-4)[Fuc(a1-6)]GlcNAc
# Method in brief: as §1
# [12] = target: Gal(b1-3)GlcNAc(b1-2)[Gal(b1-3)GlcNAc(b1-6)]Man(a1-6)[Gal(b1-3)GlcNAc(b1-2)Man(a1-3)]Man(b1-4)GlcNAc(b1-4)GlcNAc
# Method in brief: as §1
# [13] = target: Gal(b1-3)GlcNAc(b1-3)Gal(b1-4)[Fuc(a1-3)]GlcNAc(b1-6)[Gal(b1-3)GlcNAc(b1-3)]Gal(b1-4)Glc
# Method in brief: as §1
# [14] = target: Gal(b1-3)[Fuc(a1-4)]GlcNAc(b1-6)GalNAc
# Method in brief: as §1
# [15] = target: Gal(b1-3)[Neu5Ac(a2-6)]GalNAc
# Method in brief: as §1
# [16] = target: Gal(b1-4)GlcNAc(b1-2)[Gal(b1-4)GlcNAc(b1-6)]Man(a1-6)[Gal(b1-4)GlcNAc(b1-2)Man(a1-3)]Man(b1-4)GlcNAc(b1-4)GlcNAc
# Method in brief: as §1
# [17] = target: Gal(b1-4)GlcNAc(b1-2)[Gal(b1-4)GlcNAc(b1-6)]Man(a1-6)[Gal(b1-4)GlcNAc(b1-2)Man(a1-3)]Man(b1-4)GlcNAc(b1-4)[Fuc(a1-6)]GlcNAc
# Method in brief: as §1
# [18] = target: Gal(b1-4)GlcNAc(b1-3)Gal(b1-4)GlcNAc(b1-3)Gal(b1-4)GlcNAc(b1-3)Gal(b1-4)GlcNAc(b1-3)Gal(b1-4)GlcNAc(b1-2)[Gal(b1-4)GlcNAc(b1-3)Gal(b1-4)GlcNAc(b1-3)Gal(b1-4)GlcNAc(b1-3)Gal(b1-4)GlcNAc(b1-3)Gal(b1-4)GlcNAc(b1-6)]Man(a1-6)[Gal(b1-4)GlcNAc(b1-3)Gal(b1-4)GlcNAc(b1-3)Gal(b1-4)GlcNAc(b1-3)Gal(b1-4)GlcNAc(b1-3)Gal(b1-4)GlcNAc(b1-2)Man(a1-3)]Man(b1-4)GlcNAc(b1-4)[Fuc(a1-6)]GlcNAc
# Method in brief: as §1
# Gal4S(b1-4)GlcNAc = target: Gal4S(b1-4)GlcNAc
# Method in brief: as §1
# GalNAc(b1-3)Gal = target: GalNAc(b1-3)Gal
# Method in brief: as §1
# GalNAc(b1-4)GlcNAc = target: GalNAc(b1-4)GlcNAc
# Method in brief: as §1
# GalNAc3S(b1-4)GlcNAc3S = target: GalNAc3S(b1-4)GlcNAc3S
# Method in brief: as §1
# GalNAc6S(b1-4)GlcNAc = target: GalNAc6S(b1-4)GlcNAc
# Method in brief: as §1
# [19] = target: GlcNAc(b1-3)Gal(b1-4)GlcNAc(b1-2)[GlcNAc(b1-3)Gal(b1-4)GlcNAc(b1-6)]Man(a1-6)[GlcNAc(b1-3)Gal(b1-4)GlcNAc(b1-2)Man(a1-3)]Man(b1-4)GlcNAc(b1-4)GlcNAc
# Method in brief: as §1
# [20] = target: GlcNAc(b1-3)Gal(b1-4)GlcNAc(b1-3)Gal(b1-4)GlcNAc(b1-2)Man(a1-3)[GlcNAc(b1-3)Gal(b1-4)GlcNAc(b1-3)Gal(b1-4)GlcNAc(b1-2)Man(a1-6)]Man(b1-4)GlcNAc(b1-4)[Fuc(a1-6)]GlcNAc
# Method in brief: as §1
# [21] = target: GlcNAc(b1-4)[GlcNAc(b1-6)]GalNAc
# Method in brief: as §1
# Man(a1-3)[Man(a1-6)]Man = target: Man(a1-3)[Man(a1-6)]Man
# Method in brief: as §1
# [22] = target: Neu5Ac(a2-3)Gal(b1-3)GlcNAc(b1-2)Man
# Method in brief: as §1
# [23] = target: Neu5Ac(a2-3)Gal(b1-3)GlcNAc(b1-6)GalNAc
# Method in brief: as §1
# [24] = target: Neu5Ac(a2-3)Gal(b1-4)GlcNAc(b1-3)Gal(b1-4)GlcNAc(b1-3)Gal(b1-4)GlcNAc(b1-2)Man(a1-3)[Neu5Ac(a2-3)Gal(b1-4)GlcNAc(b1-3)Gal(b1-4)GlcNAc(b1-3)Gal(b1-4)GlcNAc(b1-2)Man(a1-6)]GalNAc
# Method in brief: as §1
# [25] = target: Neu5Ac(a2-3)Gal(b1-4)GlcNAc(b1-3)Gal(b1-4)GlcNAc(b1-3)GalNAc
# Method in brief: as §1
# [26] = target: Neu5Ac(a2-3)Gal(b1-4)GlcNAc(b1-3)GalNAc
# Method in brief: as §1
# [27] = target: Neu5Ac(a2-3)Gal(b1-4)GlcNAc(b1-6)GalNAc
# Method in brief: as §1
# [28] = target: Neu5Ac(a2-6)Gal(b1-4)GlcNAc(b1-2)[Neu5Ac(a2-6)Gal(b1-4)GlcNAc(b1-4)]Man(a1-3)[GlcNAc(b1-4)][Neu5Ac(a2-6)Gal(b1-4)GlcNAc(b1-2)[Neu5Ac(a2-6)Gal(b1-4)GlcNAc(b1-6)]Man(a1-6)]Man(b1-4)GlcNAc(b1-4)GlcNAc
# Method in brief: as §1
# [29] = target: Neu5Ac(a2-6)Gal(b1-4)GlcNAc(b1-3)GalNAc
# Method in brief: as §1
# [30] = target: Neu5Ac(a2-6)Gal(b1-4)GlcNAc(b1-6)[Gal(b1-3)GlcNAc(b1-3)]Gal(b1-4)Glc
# Method in brief: as §1
# Neu5Ac(a2-6)GalNAc = target: Neu5Ac(a2-6)GalNAc
# Method in brief: as §1
# [31] = target: Neu5Ac(a2-6)GalNAc(b1-4)GlcNAc6S
# Method in brief: as §1
# [32] = target: Neu5Ac(a2-8)Neu5Ac(a2-3)[Gal(b1-3)GalNAc(b1-4)]Gal(b1-4)Glc
# Method in brief: as §1
# [33] = target: Neu5Gc(a2-3)Gal(b1-4)GlcNAc
# Method in brief: as §1
# [34] = target: Neu5Gc(b2-6)Gal(b1-4)GlcNAc
# Method in brief: as §1
binder,measurement,setting,value
B1,glycan array binding signal (z-score),[1],-0.406
same,glycan array binding signal (z-score),[2],0.568
same,glycan array binding signal (z-score),[3],-0.227
same,glycan array binding signal (z-score),[4],0.873
same,glycan array binding signal (z-score),Fuc(a1-2)Gal(b1-4)Glc,-0.387
same,glycan array binding signal (z-score),[5],-0.34
same,glycan array binding signal (z-score),[6],3.22
same,glycan array binding signal (z-score),[7],3.46
same,glycan array binding signal (z-score),[8],0.425
same,glycan array binding signal (z-score),[9],3.47
same,glycan array binding signal (z-score),[10],3.4
same,glycan array binding signal (z-score),Gal(a1-3)Gal,-0.427
same,glycan array binding signal (z-score),Gal(a1-4)Gal(b1-4)GlcNAc,-0.412
same,glycan array binding signal (z-score),Gal(b1-2)Gal,-0.312
same,glycan array binding signal (z-score),[11],-0.402
same,glycan array binding signal (z-score),[12],-0.399
same,glycan array binding signal (z-score),[13],-0.418
same,glycan array binding signal (z-score),[14],3.02
same,glycan array binding signal (z-score),[15],-0.372
same,glycan array binding signal (z-score),[16],-0.394
same,glycan array binding signal (z-score),[17],-0.418
same,glycan array binding signal (z-score),[18],-0.379
same,glycan array binding signal (z-score),Gal4S(b1-4)GlcNAc,-0.407
same,glycan array binding signal (z-score),GalNAc(b1-3)Gal,3.51
same,glycan array binding signal (z-score),GalNAc(b1-4)GlcNAc,3.5
same,glycan array binding signal (z-score),GalNAc3S(b1-4)GlcNAc3S,-0.428
same,glycan array binding signal (z-score),GalNAc6S(b1-4)GlcNAc,3.82
same,glycan array binding signal (z-score),[19],-0.07
same,glycan array binding signal (z-score),[20],-0.329
same,glycan array binding signal (z-score),[21],-0.393
same,glycan array binding signal (z-score),Man(a1-3)[Man(a1-6)]Man,-0.397
same,glycan array binding signal (z-score),[22],-0.342
same,glycan array binding signal (z-score),[23],3.56
same,glycan array binding signal (z-score),[24],-0.248
same,glycan array binding signal (z-score),[25],-0.413
same,glycan array binding signal (z-score),[26],-0.418
same,glycan array binding signal (z-score),[27],3.67
same,glycan array binding signal (z-score),[28],-0.401
same,glycan array binding signal (z-score),[29],2.03
same,glycan array binding signal (z-score),[30],-0.418
same,glycan array binding signal (z-score),Neu5Ac(a2-6)GalNAc,3.61
same,glycan array binding signal (z-score),[31],2.56
same,glycan array binding signal (z-score),[32],3.49
same,glycan array binding signal (z-score),[33],-0.399
same,glycan array binding signal (z-score),[34],-0.424
